Structures are written as SMILES. This is part of a sample that, as a whole, favours compounds with a hit. Of some 83,000 tested, about 20% had one in any assay.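 Each cell line was grown in a 96-well plate and treated with one concentration of compound for 48 hours. Values below 10 were considered active.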 A number with no mark means an inactive call. Active and inactive are the calls of the source.

The values that follow come from PubChem BioAssay (NCI).

Test systems include DU-145 prostate; K-562 leukemia; MALME-3M melanoma; MDA-MB-231 breast; RXF 393 renal; SF-268 CNS; SF-539 CNS; UACC-257 melanoma; M14 melanoma; HCT-15 colon; HT29 colon; SNB-75 CNS; SNB-19 CNS; U251 CNS; PC-3 prostate; SK-MEL-5 melanoma; UACC-62 melanoma; LOX IMVI melanoma; SK-MEL-28 melanoma.
What all share (assay): NCI-60 one-dose screen, 48 h (100 = growth as untreated, 0 = no growth, -100 = all killed)
What all share (settings): 10 µM unless noted

For the compound `Cc1nn(-c2ccc(Cl)cc2)c(=O)n1CCN1CCOCC1`, the growth with DU-145 prostate is 78.5%; in the test on K-562 leukemia, 70.1%; in the test on MALME-3M melanoma it was 59.1%; with MDA-MB-231 breast it was 57.3%; in the test on RXF 393 renal it was 42.1%; in the test on SF-268 CNS, 48.4%. The growth was 67% with SF-539 CNS; 73.4% with UACC-257 melanoma; 69.8% in the test with M14 melanoma; 74.2% with HCT-15 colon; 104% in the test on HT29 colon; 7.65% (active) with SNB-75 CNS. Further, the growth with SNB-19 CNS is 58.7%; in the test with U251 CNS, 42.9%; in the test with PC-3 prostate it was 80.8%; in the test with SK-MEL-5 melanoma, 80.3%; in the test on UACC-62 melanoma, 82.8%; in the test on LOX IMVI melanoma, 81.6%. Further, in the test on SK-MEL-28 melanoma, the growth was 92.9%.
As for `COc1cccc(NC(=O)c2c(-c3ccccc3)c(-c3ccccc3)n[nH]c2=O)c1`, the growth in the test on DU-145 prostate was 106%; in the test with K-562 leukemia, 81.9%; with MALME-3M melanoma, 101%; in the test on MDA-MB-231 breast it was 102%; in the test with RXF 393 renal it was 103%; with SF-268 CNS it was 105%. Further, the growth is 101% with SF-539 CNS; 97.9% in the test with UACC-257 melanoma; 103% in the test with M14 melanoma; 97.6% in the test on HCT-15 colon; 101% with HT29 colon; 77.9% in the test with SNB-75 CNS. Further, the growth in the test on SNB-19 CNS was 93.4%; in the test with U251 CNS, 101%; in the test with PC-3 prostate, 94.6%; with SK-MEL-5 melanoma it was 99.4%; with UACC-62 melanoma, 92.9%; in the test with LOX IMVI melanoma, 96.3%. In addition, in the test on SK-MEL-28 melanoma, the growth was 102%.
As to `COc1cc2c(cc1OC)C(=O)C(Br)CC2` (configuration not stated), the growth in the test with DU-145 prostate was 31.5%; in the test on K-562 leukemia, 16.5%; in the test with MALME-3M melanoma, 3.69% (active); with MDA-MB-231 breast it was 42.6%; with RXF 393 renal, 40.8%; in the test with SF-268 CNS it was 64.6%. For the same compound, the growth in the test on SF-539 CNS is 68.2%; in the test with UACC-257 melanoma, 56.7%; with M14 melanoma it was 32%; with HCT-15 colon it was 17.5%; with HT29 colon, 24.1%; in the test on SNB-75 CNS, 53%. In addition, the growth is 85.3% in the test on SNB-19 CNS; 54% with U251 CNS; 31.2% in the test with PC-3 prostate; 53.2% in the test on SK-MEL-5 melanoma; 33% with UACC-62 melanoma; -0.506% (active) in the test with LOX IMVI melanoma. The growth with SK-MEL-28 melanoma was 67.7%.
As to `Fc1cc(-c2nnc3sc(-c4ccc(Cl)cc4)nn23)c(Cl)cc1Cl`, the growth with DU-145 prostate is 107%; in the test on K-562 leukemia it was 116%; in the test with MALME-3M melanoma it was 62%; in the test with MDA-MB-231 breast, 88.3%; with RXF 393 renal, 97.4%; in the test on SF-268 CNS, 98%. For the same compound, the growth was 107% in the test with SF-539 CNS; 103% in the test on UACC-257 melanoma; 102% with M14 melanoma; 96.5% with HCT-15 colon; 90.6% with HT29 colon; 75.5% in the test on SNB-75 CNS. Moreover, the growth in the test with SNB-19 CNS was 96.6%; in the test with U251 CNS it was 91.7%; in the test on PC-3 prostate, 102%; in the test on SK-MEL-5 melanoma, 85.6%; with UACC-62 melanoma it was 90.4%; with LOX IMVI melanoma, 91.7%. The growth with SK-MEL-28 melanoma was 84.4%.
`CCCCCCCCCCCCCC(=S)NCCCC[C@H](NC(=O)OCc1ccccc1)C(=O)Nc1ccccc1`: the growth with DU-145 prostate is 52.4%; in the test on K-562 leukemia it was 17.1%; in the test with MALME-3M melanoma, 83.6%; in the test with MDA-MB-231 breast, 17.5%; with RXF 393 renal, 69.1%; in the test on SF-268 CNS it was 43.3%. Also, the growth in the test with SF-539 CNS was 75.3%; in the test with UACC-257 melanoma it was 69.1%; in the test on M14 melanoma it was 37.3%; in the test on HCT-15 colon it was 32.6%; with HT29 colon it was 45.1%; in the test on SNB-75 CNS, 55.4%. The growth in the test on SNB-19 CNS is 45.8%; with U251 CNS it was 28.7%; in the test on PC-3 prostate, 25.7%; with SK-MEL-5 melanoma, 68.6%; in the test with UACC-62 melanoma, 43.1%; in the test with LOX IMVI melanoma, 42.2%. The growth in the test with SK-MEL-28 melanoma was 72.2%.
With `COc1cc(C2Nc3ccccc3S2)cc(CN2CCOCC2)c1O` (configuration not stated), the growth is 101% in the test on DU-145 prostate; 46.9% in the test on K-562 leukemia; 66.7% in the test on MALME-3M melanoma; 63.6% in the test with MDA-MB-231 breast; 78.5% with RXF 393 renal; 91.1% in the test with SF-268 CNS. For the same compound, the growth is 82.3% with SF-539 CNS; 78.2% with UACC-257 melanoma; 55.5% in the test on M14 melanoma; 52.3% in the test on HCT-15 colon; 93.4% in the test on HT29 colon; 46% in the test on SNB-75 CNS. Further, the growth in the test with SNB-19 CNS was 75.9%; in the test with U251 CNS, 86.7%; with PC-3 prostate, 82.1%; in the test on SK-MEL-5 melanoma, 50.6%; in the test on UACC-62 melanoma it was 57.3%; with LOX IMVI melanoma, 78.2%. Further, the growth with SK-MEL-28 melanoma is 68.6%.
Turning to `CCOC(=O)c1ccc(N(CCC(=O)O)C(C)=O)cc1`, the growth in the test on DU-145 prostate was 122%; in the test on K-562 leukemia it was 103%; in the test with MALME-3M melanoma, 99.8%; in the test with MDA-MB-231 breast, 110%; with RXF 393 renal it was 106%; with SF-268 CNS, 119%. Further, the growth in the test on SF-539 CNS is 107%; in the test with UACC-257 melanoma, 98.2%; with M14 melanoma, 105%; with HCT-15 colon, 103%; in the test with HT29 colon, 97.4%; in the test on SNB-75 CNS, 94.7%. Besides, the growth in the test with SNB-19 CNS is 106%; in the test on U251 CNS it was 102%; in the test with PC-3 prostate, 90%; in the test with SK-MEL-5 melanoma, 102%; in the test on UACC-62 melanoma, 99.4%; with LOX IMVI melanoma, 105%. In addition, in the test with SK-MEL-28 melanoma, the growth was 103%.
Regarding `COc1cccc(/C=N/N=C(N)N)c1`, the growth is 102% with DU-145 prostate; 94.5% in the test with K-562 leukemia; 111% in the test with MALME-3M melanoma; 91.4% in the test on MDA-MB-231 breast; 106% with RXF 393 renal; 101% with SF-268 CNS. The growth in the test with SF-539 CNS was 84.5%; in the test with UACC-257 melanoma it was 97.1%; with M14 melanoma, 93.8%; in the test on HCT-15 colon, 100%; in the test with HT29 colon it was 100%; in the test on SNB-75 CNS, 89.9%. The growth was 101% in the test on SNB-19 CNS; 103% in the test with U251 CNS; 97.2% in the test on PC-3 prostate; 98.1% in the test with SK-MEL-5 melanoma; 81.8% in the test with UACC-62 melanoma; 106% in the test with LOX IMVI melanoma. Also, the growth in the test on SK-MEL-28 melanoma is 106%.
